# PTHR1 ag: qHTS for PTHR1 Agonists: Primary Screen; Parathyroid hormone/parathyroid hormone-related peptide receptor (Homo sapiens), Q03431; HEK293 GP2 PTHR1 cells, GloSensor cAMP luminescence, 1 h; Potency, µM (titrated, usually from 115 µM), for inactives: at the top dose activation, usual class: activators; 410,000 compounds, 0.075% hits; further: potency means the concentration at half of the fitted maximal effect; nearly all actives have a fitted effect of over 55% in size
#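 HEK-293-derived GP2 cells expressing PTHR1 and a GloSensor cAMP reporter, 3,000/well, plated overnight, given luciferin plus IBMX (each 0.5 mM as added) for 1 h at 37 °C, then compound for 1 h at 37 °C. Luminescence was read after 15 min at room temperature.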
# TSHR antagonist: Antagonists of the Thyroid Stimulating Hormone Receptor: HTS campaign | Thyrotropin receptor (Homo sapiens), P16473 | TSHR-expressing cells, TSH-stimulated cAMP HTRF, 2 h; hits give low values | activity change, negative = inhibition, % at 11.5 µM | 330,000 compounds, 0.2% hits;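 active means activity change below a set negative limit, meaning inhibition stronger than a set level, cut at about -70% in these data; inconclusive means activity change between two set negative limits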; further: on the % scale 0 is the no-effect control and ±100 the full control effect
#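 Read-out is FRET at 665 nm (cryptate excitation 337 nm) from a cryptate-tagged anti-cAMP antibody, competed by cell cAMP against cAMP-d2. Compounds are tested on freshly harvested TSHR cells challenged with 4nM TSH (EC80) for 2 hours at 37 deg C.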
# TCR act: Activators of T cell receptors: qHTS campaign; primary human leukocytes, anti-CD3, IL-2 HTRF, 48 h; Potency, µM (doses to about 9.22 µM), for the others: at the top dose activation of IL-2 secretion, hits mostly activators; 330,000 tested, under 10 active; AID 504894, 2011; further: % of control where 0% means no effect
#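 Primary human leukocytes incubated 48 hr with anti-CD3 beads plus compound, without co-stimulation. Secreted IL-2 measured by HTRF (europium cryptate/d2 anti-IL-2 pair, 320 nm excitation, 665 nm emission).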
# RXFP1 ag: qHTS Assay for Agonists of the Relaxin Receptor RXFP1. Potency, µM (top dose mostly 57.5 µM), inactives show top-dose activation, most hits filed as activators. HEK293T-RXFP1 cAMP TR-FRET, 30 min; response scale: percent of porcine relaxin response, buffer zero. 370,000 compounds, 0.3% hits; further: potency means the concentration at half of the fitted maximal effect; on the % scale 0 is the no-effect control and ±100 the full control effect; nearly all actives have a fitted effect of over 60% in size
# Target sequence (Q9HBX9 whole entry, looked up): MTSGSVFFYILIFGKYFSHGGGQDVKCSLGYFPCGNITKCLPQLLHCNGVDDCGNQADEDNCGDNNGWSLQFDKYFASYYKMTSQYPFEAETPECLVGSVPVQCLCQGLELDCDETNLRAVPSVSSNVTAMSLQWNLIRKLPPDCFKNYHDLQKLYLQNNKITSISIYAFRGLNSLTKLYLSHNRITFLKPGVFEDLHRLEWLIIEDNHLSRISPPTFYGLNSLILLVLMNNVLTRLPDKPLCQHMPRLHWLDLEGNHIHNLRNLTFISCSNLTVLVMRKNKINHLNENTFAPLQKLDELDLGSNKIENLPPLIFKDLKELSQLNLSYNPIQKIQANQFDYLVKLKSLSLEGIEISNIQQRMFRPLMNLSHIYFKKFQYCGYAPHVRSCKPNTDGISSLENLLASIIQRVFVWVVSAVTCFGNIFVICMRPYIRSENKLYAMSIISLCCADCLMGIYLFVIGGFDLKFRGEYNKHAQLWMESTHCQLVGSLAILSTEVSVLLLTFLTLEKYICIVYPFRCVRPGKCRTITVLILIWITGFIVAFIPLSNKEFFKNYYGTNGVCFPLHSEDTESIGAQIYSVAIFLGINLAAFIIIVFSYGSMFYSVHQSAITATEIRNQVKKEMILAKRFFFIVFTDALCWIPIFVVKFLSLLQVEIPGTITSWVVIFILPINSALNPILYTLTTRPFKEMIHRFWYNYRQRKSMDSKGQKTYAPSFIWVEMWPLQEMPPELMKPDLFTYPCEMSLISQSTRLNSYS
#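 HEK293 cells stably expressing RXFP1, treated 30 min at 37C with compounds plus PDE4 inhibitor Ro 20174; cAMP measured by HTRF TR-FRET. Normalized to buffer and 29 nM porcine relaxin; EC50 by Hill fit.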
# NPSR antagonist: qHTS Assay for Antagonists of the Neuropeptide S Receptor: cAMP Signal Transduction | Q6W5P4 | CHO-NPSR cells, cAMP TR-FRET, antagonist mode | Potency, µM (top dose mostly 38.3 µM), for inactives: at the highest dose activity change, negative = inhibition, usual class: inhibitors | 220,000 compounds, 1% hits; further: potency means the concentration at half of the fitted maximal effect; on the % scale 0 is the no-effect control and ±100 the full control effect; nearly all actives have a fitted effect of over 50% in size
# RXFP1 antagonist: qHTS Assay for Antagonists of the Relaxin Receptor RXFP1 | AID 1259400, 2018 | HEK293-RXFP1, relaxin-stimulated cAMP HTRF, 30 min; hits give low values | Relaxin receptor 1 (Homo sapiens), Q9HBX9 | activity change, negative = inhibition, % at 57.5 µM | 350,000 compounds, 0.59% hits;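 active means activity change of -60% or lower, but not beyond a set lower limit; inconclusive means change between -60% and -40%, or beyond the set limit; inactive means change above -40%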; further: on the % scale 0 is the no-effect control and ±100 the full control effect
# * = called active by the depositor; i = inactive; ? = inconclusive; / = no result given; ! = a repeat was not active; [ ] = remark or other dose. The sample as a whole holds a higher share of hits than the screen did. Unless noted, the call rests on the fitted dose curve; in most records, active means well fitted curve in the direction sought with a large enough effect; inconclusive means small, poorly fitted or top-dose-only effect, or another doubt; inactive means no such curve, though single readings can be large; an effect the other way counts as inactive or inconclusive.
SMILES,PTHR1 ag,TSHR antagonist,TCR act,RXFP1 ag,NPSR antagonist,RXFP1 antagonist
Cc1ccc(C(=O)N2CCc3cc(CNC(=O)c4ccnn4C)ccc32)cc1,-28.3%,/,/,-0.2%,/,5.1
CCOC(=O)c1c(C)c(-c2ccccc2)n(CC(=O)NCCc2ccc(C)cc2)c1C,-18.9%,/,/,5.1%,/,/
O=C(Nc1ccccc1)c1nnsc1S(=O)c1ccc(Cl)cc1 (centres undefined),-22.1%,-49.8,1.1%,0.2%,?,-104.6*
COc1ccc(NC(=O)CSC2=Nc3ccccc3C3=NC(Cc4ccccc4)C(=O)N23)cc1Cl (centres undefined),i,/,/,-1.4%,/,-5.6
COc1cccc(Nc2ncnc3ccc(Br)cc23)c1,-64.8%,/,/,/,/,-2.5
COc1cccc(C(=O)N2c3nc(-c4ccco4)nn3C3(CCCCC3)[C@@H]3CCCC[C@@H]32)c1,i,/,/,4.1%,/,-64.8*
CCCCN(Cc1ccccc1)c1ncnc2nc[nH]c12,-93.9%,-70.3*,-1.2%[46.1 µM],-0.4%,-15.2%,/
CCOc1ccc(Nc2oc(-c3ccc(COc4ccc(OC)cc4)o3)nc2C#N)cc1,-22.1%,/,/,-1.2%,/,-9.7
CCC1CN(C(=O)Nc2cccc3c2CCCC3)c2cc(C)ccc2O1 (centres undefined),-3.0%,/,/,1.5%,/,-73.4*
O=C(NCc1ccccc1)C1CCN(c2ncnc3c2nc2n3CCCCC2)CC1,5.6%,/,/,3.4%,/,-1.6
Cn1c(=O)c2c(nc(Cc3ccc(N)cc3)n2C)n(C)c1=O,i,2.2,1.8%,15.8µM*,-19.8%,-2.4
COc1cc(CNC2CCCC2)c(Br)cc1OC1CCCC1,-15.8%,-4.3,4.7%,3.4%,-2.3%,-13.9
C[C@@H]1CC=C[C@H]2[C@H]1C(=O)N(Cc1ccccc1)[C@H]2c1ccc(F)c(/C=C/c2ccccc2)c1,4.2%,-5.2,1.8%,4.4%,-58.2%,/
O=C(Cn1c(C(=O)N2CCN(C3CCCCC3)CC2)cc2sccc21)c1ccccc1,-2.9%[57.5 µM],8.6,-9.9%,0.6%,-18.9%[46.1 µM],-8.4
CCOc1ccccc1NC(=O)N1CC(C)Oc2ccc(Cl)cc21 (centres undefined),-44.1%,/,/,1.1%,/,-82.9*
CN(C)c1ccc(/C=C/c2ccc3ccccc3[n+]2C)cc1,-42.7%,?,?,3.4%,3.16µM*,-91.9*
COc1ccc2[nH]c(CN3CCC(CO)(CCOc4ccccc4)CC3)c(C)c2c1,i,3.6,2.5%,-2.1%,?,-70.5*
N#C/C(=C/c1ccc(N2CCCC2)c([N+](=O)[O-])c1)c1nc2ccccc2[nH]1,-37.6%,3.4,9.2%,0.1%,-8.4%[46.1 µM],-21.3
CCCC(=O)NC(c1ccc(Cl)cc1)c1ccc2cccnc2c1O (centres undefined),i,-11.1,10.9%,0.1%,/,-19.6
COc1ccccc1-n1ncc2c(=O)[nH]c(SCC(=O)Nc3cccc(F)c3)nc21,-5.2%,/,/,1.1%,/,2.1
C#CCn1c(S(=O)(=O)Cc2ccccc2Cl)nc(-c2ccccc2)c1-c1ccccc1,-21.2%,2.1,-4.5%,1.1%,10µM*,/
COc1ccc(C=C2C=C(C(C)(C)C)C(=O)C(C(C)(C)C)=C2)cc1OC,-6.3%,0.8,1.4%,-0.2%,/,-88.0*
CC(=O)Oc1c(I)cc(I)cc1C(=O)Nc1ccc(Cl)cc1,-90.4%,-106.4*,/,4.2%,/,-96.5*
COC(=O)c1ccc(CCc2cc(O)c(Br)cc2O)cc1,-36.7%,/,1.6%,/,/,-96.5*
O=C(CC(c1ccccc1)c1ccccc1)Nc1ccc(Cl)cn1,-7.4%[57.5 µM],-9.5,6.4%,-0.3%,10µM*,-20.9
SMILES,PTHR1 ag,TSHR antagonist,TCR act,RXFP1 ag,NPSR antagonist,RXFP1 antagonist
COc1cccc(-c2nc(CS(=O)(=O)CC(=O)N3CCN(c4ccccn4)CC3)c(C)o2)c1,-87.4%,2.4,-5.9%,-0.6%,-6.9%[46.1 µM],8.1
S=c1[nH]nc(-c2cc3c(s2)-c2ccccc2CC3)o1,-29.2%[57.5 µM],-19.6,-3.7%,17.8%,10µM*,16.6
COc1ccc(N=Cc2ccccc2O)cc1,i,/,-8.8%,/,/,0.0
O=C(O)c1cccc(Nc2ncnc3ccc(Br)cc23)c1,8.91µM*!,1.1,-8.1%,15.4%,-7.5%,5.8
O=C(C=Cc1ccccc1)c1cc(Br)ccc1O,-14.3%,/,9.4%,/,/,-12.7
O=[N+]([O-])c1cc(Cl)ccc1N1CCCC1,i,6.5,-2.2%,-2.5%,-4.7%,1.6
COc1ccc(-c2cccc(C3CC=CC4C3C(=O)N(Cc3ccccc3)C4c3ccc(OC)c(Cl)c3)c2)cc1 (centres undefined),-41.4%,-1.4,-21.5%,0.0%,10µM*,/
CCC(C)NCCOCCOc1ccc(Cl)c2ccccc12 (centres undefined),-15.7%,34.5,5.2%,-0.4%,?,-78.3*
Cc1ccc(NC(=O)CN2C(=O)S/C(=C/c3ccc(O)c([N+](=O)[O-])c3)C2=O)cc1C,-11.5%,-16.0,-5.3%,0.0%,?,-62.5*
COC(=O)c1cc(S(N)(=O)=O)ccc1OC,/,/,/,/,/,-12.4
Cc1ccc(C(C)C)cc1NC(=O)Nc1ccc([N+](=O)[O-])cc1,-92.6%,-36.2,0.3%,-2.9%,10µM*,-4.1
O=[N+]([O-])c1ccc2c(c1)ncn2-c1ccccc1,i,9.0,1.3%,0.3%,-4.9%,17.7
Cc1ccccc1-n1nnnc1SC1CCOC1=O (centres undefined),-2.7%[57.5 µM],-88.1*,1.2%,0.2%,-7.8%[46.1 µM],7.7
Cn1c(-[n+]2c(-c3ccccc3)cc(-c3ccccc3)cc2-c2ccccc2)nc2cc([N+](=O)[O-])ccc21,i,73.5,-3.6%[46.1 µM],1.5%,10µM*,-24.0
Fc1ccc(Nc2nc3nonc3nc2Nc2cccc(C(F)(F)F)c2)cc1,-37.2%,/,/,-0.4%,/,-73.9*
O=C(Nc1nc2ccc(F)cc2s1)C1CCN(S(=O)(=O)c2cc([N+](=O)[O-])ccc2Cl)CC1,-40.5%,-92.4*,2.7%,1.4%,-41.6%,/
COc1ccc(OC(C)C(=O)NCc2nc(-c3ccc(Cl)cc3)no2)cc1 (centres undefined),-33.6%,/,/,0.8%,/,-12.4
CCc1ccccc1NC(=O)Cn1nc(N2CCN(c3ccccc3OC)CC2)ccc1=O,i,/,/,-4.2%,/,3.6

# Screens deposited in PubChem by National Center for Advancing Translational Sciences (NCATS).
